From PubChem BioAssay (NCI) come the findings set out here.

Assay [1] in a line: NCI Yeast Anticancer Drug Screen. Data for the rad50 strain (AID 155).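 Also: 0% = growth of vehicle-only cultures of the same strain.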 The settings on record: S. cerevisiae rad50 strain growth inhibition, hits give high values. In short, it runs like this:
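Cells are treated with compound, grown, and their growth is then scored against vehicle-only cultures of the same repair-deficient yeast strain.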

Assay [2] is described as follows: NCI Yeast Anticancer Drug Screen. Data for the mec2-1 strain (AID 157). The settings on record: S. cerevisiae mec2-1 strain, hits give high values. The method in brief:
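Readout is yeast growth inhibition, normalised to vehicle-treated controls, in the mec2-1 strain exposed to compound.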

Assay [3] can be described thus: NCI Yeast Anticancer Drug Screen. Data for the sgs1 mgt1 strain (AID 161).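 Also: 0% = growth of cultures given vehicle only.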 The conditions noted are these: S. cerevisiae sgs1 mgt1 strain, hits give high values. In short, it runs like this: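 Yeast cells carrying a defined DNA-repair defect were exposed to test compounds. Growth inhibition was measured relative to vehicle-treated controls.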
Assay [4] can be described thus: NCI Yeast Anticancer Drug Screen. Data for the cln2 rad14 strain (AID 165).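 Also: 0% = growth equal to vehicle treated cultures.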 The conditions noted are these: S. cerevisiae cln2 rad14 strain, hits give high values. The method in brief: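 Relative to vehicle controls, growth inhibition of compound-treated cln2 rad14 yeast was recorded.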
A short description of assay [5]: NCI Yeast Anticancer Drug Screen. Data for the bub3 strain (AID 167). The settings on record: S. cerevisiae bub3 mutant strain, hits give high values. In short, it runs like this: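 Part of a panel of yeast mutants defective in DNA damage repair or cell cycle regulation. Each strain is grown with compound, and inhibition is calculated relative to solvent-treated cultures.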

The nature of assay [6]: NCI Yeast Anticancer Drug Screen. Data for the mlh1 rad18 strain (AID 175). The conditions noted are these: S. cerevisiae mlh1 rad18 strain growth inhibition, hits give high values. In short, it runs like this: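 Test agents were incubated with a yeast strain of defined genotype (DNA damage repair defect). Inhibition of growth was derived by comparison with vehicle-exposed cultures.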

The mark [7] stands for this setting: at 5.0 µM (retest, dose inferred, filed as 0.5).
Where [8] appears, read: at 50.0 µM (retest, dose inferred, filed as 5.0).

Structures are written as SMILES. This is part of a sample that, as a whole, favours compounds with a hit. Of some 79,000 tested, about 15% had one in any assay. A number with no mark means an inactive call. The source made the active and inactive calls. Rule as the data show it: active = growth inhibition above about 70%; inactive = the rest.

As to `CC(=O)O[C@@H]1[C@@H](O)[C@H]2O[C@@H]3C=C(C)CC[C@]3(CO)[C@]1(C)[C@@]21CO1`, the growth inhibition in assay [1] (setting [7]) was 34%; in assay [1] (setting [8]), 93% (active); in assay [1] (at 50.0 µM) it was -11.2%; in assay [2] (setting [7]), 28%; in assay [2] (setting [8]) it was 96% (active); in assay [2] (at 50.0 µM), -22.9%. Besides, the growth inhibition is 33% in assay [3] (setting [7]); 95% (active) in assay [3] (setting [8]); 5.35% in assay [3] (at 50.0 µM); 52% in assay [4] (setting [7]); 98% (active) in assay [4] (setting [8]); -11.7% in assay [4] (at 50.0 µM). The growth inhibition in assay [5] (setting [7]) was 13%; in assay [5] (setting [8]) it was 98% (active); in assay [5] (at 50.0 µM), 9.3%; in assay [6] (setting [7]), 33%; in assay [6] (setting [8]), 95% (active); in assay [6] (at 50.0 µM) it was 91.8% (active).

Regarding `O=C1C(Cl)=C(Cl)C(=C2C(Cl)=C(Cl)C(=O)C(Cl)=C2Cl)C(Cl)=C1Cl`, the growth inhibition in assay [1] (setting [7]) is 98% (active); in assay [1] (setting [8]), 99% (active); in assay [1] (at 50.0 µM), 99.5% (active); in assay [2] (setting [7]) it was 97% (active); in assay [2] (setting [8]), 100% (active); in assay [2] (at 50.0 µM), 99.6% (active). The growth inhibition in assay [3] (setting [7]) is 91% (active); in assay [3] (setting [8]), 99% (active); in assay [3] (at 50.0 µM), 99.5% (active); in assay [4] (setting [7]), 99% (active); in assay [4] (setting [8]), 99% (active); in assay [4] (at 50.0 µM) it was 99% (active). The growth inhibition in assay [5] (setting [7]) was 79% (active); in assay [5] (setting [8]), 98% (active); in assay [5] (at 50.0 µM), 99.5% (active); in assay [6] (setting [7]), 97% (active); in assay [6] (setting [8]) it was 99% (active); in assay [6] (at 50.0 µM), 99.4% (active).

`NCCSC1(O)C(=O)c2ccccc2C1=O`: the growth inhibition in assay [1] (setting [7]) is 35%; in assay [1] (setting [8]) it was 92% (active); in assay [1] (at 50.0 µM) it was 94.4% (active); in assay [2] (setting [7]), 18%; in assay [2] (setting [8]) it was 72% (active); in assay [2] (at 50.0 µM) it was 65.7%. The growth inhibition is -4% in assay [3] (setting [7]); 64% in assay [3] (setting [8]); 56.1% in assay [3] (at 50.0 µM); -3% in assay [4] (setting [7]); 46% in assay [4] (setting [8]); 59.3% in assay [4] (at 50.0 µM). For the same compound, the growth inhibition in assay [5] (setting [7]) is -3%; in assay [5] (setting [8]) it was 43%; in assay [5] (at 50.0 µM), 48.5%; in assay [6] (setting [7]), 0%; in assay [6] (setting [8]), 70% (active); in assay [6] (at 50.0 µM) it was 75.2% (active).

For `CCOC(=O)/C(=C\c1ccc(C)cc1)C(C)=O`, the growth inhibition in assay [1] (setting [7]) is 19%; in assay [1] (setting [8]) it was 89% (active); in assay [1] (at 50.0 µM) it was 91.1% (active); in assay [2] (setting [7]), -19%; in assay [2] (setting [8]) it was 97% (active); in assay [2] (at 50.0 µM) it was 91.8% (active). Further, the growth inhibition is 24% in assay [3] (setting [7]); 95% (active) in assay [3] (setting [8]); 93.1% (active) in assay [3] (at 50.0 µM); 5% in assay [4] (setting [7]); 89% (active) in assay [4] (setting [8]); 84.7% (active) in assay [4] (at 50.0 µM). Besides, the growth inhibition in assay [5] (setting [7]) was 33%; in assay [5] (setting [8]) it was 98% (active); in assay [5] (at 50.0 µM), 91.2% (active); in assay [6] (setting [7]), 22%; in assay [6] (setting [8]) it was 96% (active); in assay [6] (at 50.0 µM), 90.7% (active).

In the case of `Nn1c(-c2ccccc2)nn(C(=O)c2ccccc2)c1=O`, the growth inhibition is 0% in assay [1] (setting [7]); 39% in assay [1] (setting [8]); 39.5% in assay [1] (at 50.0 µM); -2% in assay [2] (setting [7]); 45% in assay [2] (setting [8]); 39.7% in assay [2] (at 50.0 µM). The growth inhibition in assay [3] (setting [7]) was 15%; in assay [3] (setting [8]), 50%; in assay [3] (at 50.0 µM), 60%; in assay [4] (setting [7]) it was -1%; in assay [4] (setting [8]), 8%; in assay [4] (at 50.0 µM), 30.4%. Moreover, the growth inhibition was -3% in assay [5] (setting [7]); 62% in assay [5] (setting [8]); 14.7% in assay [5] (at 50.0 µM); 1% in assay [6] (setting [7]); 58% in assay [6] (setting [8]); 87.7% (active) in assay [6] (at 50.0 µM).

Take `O=C1OC(OC/C(Br)=C(/Br)COC2OC(=O)C(Cl)=C2Cl)C(Cl)=C1Cl` (configuration not stated): the growth inhibition was 93% (active) in assay [1] (setting [7]); 99% (active) in assay [1] (setting [8]); 99.2% (active) in assay [1] (at 50.0 µM); 64% in assay [2] (setting [7]); 99% (active) in assay [2] (setting [8]); 99.4% (active) in assay [2] (at 50.0 µM). Besides, the growth inhibition was 97% (active) in assay [3] (setting [7]); 100% (active) in assay [3] (setting [8]); 98.9% (active) in assay [3] (at 50.0 µM); 71% (active) in assay [4] (setting [7]); 98% (active) in assay [4] (setting [8]); 97.3% (active) in assay [4] (at 50.0 µM). The growth inhibition was 84% (active) in assay [5] (setting [7]); 99% (active) in assay [5] (setting [8]); 98.8% (active) in assay [5] (at 50.0 µM); 97% (active) in assay [6] (setting [7]); 99% (active) in assay [6] (setting [8]); 98.7% (active) in assay [6] (at 50.0 µM).

Regarding `CC(C)OP(=O)(OC(C)C)/C(I)=N/Nc1ccc([N+](=O)[O-])cc1`, the growth inhibition in assay [1] (setting [7]) is -7%; in assay [1] (setting [8]), -1%; in assay [1] (at 50.0 µM), 68.7%; in assay [2] (setting [7]), -6%; in assay [2] (setting [8]) it was 8%; in assay [2] (at 50.0 µM) it was 13.9%. Also, the growth inhibition in assay [3] (setting [7]) is 6%; in assay [3] (setting [8]) it was 37%; in assay [3] (at 50.0 µM) it was 38.4%; in assay [4] (setting [7]), -14%; in assay [4] (setting [8]) it was 14%; in assay [4] (at 50.0 µM) it was 13.1%. In addition, the growth inhibition is 1% in assay [5] (setting [7]); -1% in assay [5] (setting [8]); 61.7% in assay [5] (at 50.0 µM); 9% in assay [6] (setting [7]); 4% in assay [6] (setting [8]); 70% in assay [6] (at 50.0 µM).

Regarding `O=C(O)CCCc1ccc2c(c1)CC1(C2)Cc2ccc(CCCC(=O)O)cc2C1`, the growth inhibition was 28% in assay [1] (setting [7]); 44% in assay [1] (setting [8]); -38% in assay [1] (at 50.0 µM); 21% in assay [2] (setting [7]); 33% in assay [2] (setting [8]); 2.15% in assay [2] (at 50.0 µM). Moreover, the growth inhibition was 27% in assay [3] (setting [7]); 38% in assay [3] (setting [8]); -28.3% in assay [3] (at 50.0 µM); 22% in assay [4] (setting [7]); 27% in assay [4] (setting [8]); 8.65% in assay [4] (at 50.0 µM). Besides, the growth inhibition in assay [5] (setting [7]) was 20%; in assay [5] (setting [8]), 29%; in assay [5] (at 50.0 µM), 9.45%; in assay [6] (setting [7]) it was 28%; in assay [6] (setting [8]), 45%; in assay [6] (at 50.0 µM) it was -5.8%.

With `C/C=C/c1ccc(OCC(=O)O)c(OC)c1`, the growth inhibition was -14% in assay [1] (setting [7]); -10% in assay [1] (setting [8]); 99% (active) in assay [1] (at 50.0 µM); -9% in assay [2] (setting [7]); -18% in assay [2] (setting [8]); 98.2% (active) in assay [2] (at 50.0 µM). The growth inhibition in assay [3] (setting [7]) is 8%; in assay [3] (setting [8]) it was 1%; in assay [3] (at 50.0 µM), 98.2% (active); in assay [4] (setting [7]) it was -3%; in assay [4] (setting [8]), -11%; in assay [4] (at 50.0 µM), 98.2% (active). Moreover, the growth inhibition in assay [5] (setting [7]) is -31%; in assay [5] (setting [8]) it was -4%; in assay [5] (at 50.0 µM) it was 98.8% (active); in assay [6] (setting [7]), -5%; in assay [6] (setting [8]), -11%; in assay [6] (at 50.0 µM), 98% (active).
